Measured potencies and affinities stand elsewhere. Active and inactive are the calls of the source. No cut-off is given here; in the data, nearly all actives have IC50 up to about 0.91 µM.
Target: Calcium-dependent protein kinase 4 (Plasmodium falciparum (isolate 3D7)) (UniProt Q8IBS5)
Test: PfCDPK4 kinase inhibitors, biochemical, TCAMS library (AID 1159588)
Conditions: recombinant PfCDPK4, Kinase-Glo ATP depletion luminescence

Chain of Calcium-dependent protein kinase 4 (Plasmodium falciparum (isolate 3D7)) (Q8IBS5 whole entry, looked up): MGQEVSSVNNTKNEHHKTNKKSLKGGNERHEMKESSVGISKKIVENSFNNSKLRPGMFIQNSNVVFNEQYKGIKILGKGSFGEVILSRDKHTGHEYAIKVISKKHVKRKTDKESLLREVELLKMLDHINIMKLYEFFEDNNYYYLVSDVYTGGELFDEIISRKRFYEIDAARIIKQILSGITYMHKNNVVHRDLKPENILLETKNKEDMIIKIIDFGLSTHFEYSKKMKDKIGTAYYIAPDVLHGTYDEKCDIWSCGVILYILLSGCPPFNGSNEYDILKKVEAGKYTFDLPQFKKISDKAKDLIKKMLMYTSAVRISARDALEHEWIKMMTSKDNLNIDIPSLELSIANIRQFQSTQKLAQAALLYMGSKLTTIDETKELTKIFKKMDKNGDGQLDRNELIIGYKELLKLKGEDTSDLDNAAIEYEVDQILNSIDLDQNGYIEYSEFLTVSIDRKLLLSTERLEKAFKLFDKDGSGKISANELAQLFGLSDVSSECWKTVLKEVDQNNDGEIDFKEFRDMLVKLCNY

outcome, inactive:
Cc1ccc2[nH]c3c(c2c1)CC(C(=O)NCCC(C)C)NC31CCN(Cc2ccccc2)CC1 (stereo not given)
COc1ccc2nccc([C@@H](O)CN3CCC(NCc4cc5sccc5nc4C(F)(F)F)CC3)c2c1
Cc1cc(C2CCN(CCCCNC(=O)c3ccc(-c4ccc(C(F)(F)F)cc4)cc3)CC2)c(C)cc1OCCOC1CCCCO1 (stereo not given)
FC(F)(F)CNc1nc(Nc2ccc3ncccc3c2)nc2[nH]ccc12
CCS[C@@H]1O[C@H](COC(=O)c2ccccc2)[C@H](OC(=O)c2ccccc2)[C@H](OC(=O)c2ccccc2)[C@H]1OC(=O)c1ccccc1
COc1ccc(S(=O)(=O)Nc2cc(C)cc(Br)c2OC)cc1N1CCN(C(=O)C(Cl)(Cl)Cl)CC1
COc1ccc(NC(=O)c2ccc(OCCCCCCCOc3ccc(C(=O)Nc4ccc(OC)c(N5CCN(C)CC5)c4)cc3)cc2)cc1N1CCN(C)CC1
CCOC(=O)C(C#N)NC(=O)C=Cc1ccccc1 (stereo not given)
CCC(=O)Nc1cc(=O)[nH]c2nc(-c3ccc(Cl)cc3)nn12
COc1cccc(C2(c3cccc(OC)c3)N=C(N)N(CCCc3ccccc3)C2=O)c1
COc1ccc(CCN(C)CCCN2CCC(NC(=O)c3cccc4c(=O)c5ccccc5sc34)CC2)cc1OC
Oc1cccc(Nc2ccnc3cc(-c4cc5ccccc5o4)ccc23)c1
Cc1cccc2[nH]c(-c3cccc(-c4ccc(NC(=O)CN5CCN(C)CC5)cc4)c3)nc12
Nc1ccc(-c2ccc3ccnc(N)c3c2)cc1
Cn1cnc2c(SCc3ccccc3OCc3ccccc3)ncnc21
O=C(Nc1ccc2c(c1)CCN2C1CCN(Cc2csc3ccccc23)C1)c1ccco1 (stereo not given)
COc1ccc2cc(-c3nc(-c4c(Cl)cccc4Cl)[nH]c3-c3ccnc(NCCCN4CCCCC4C)c3)ccc2c1 (stereo not given)
COc1cc(Cc2cnc(N)nc2N)cc(CC(C)O)c1O (stereo not given)
COc1ccc(N2CCN(CCCCNC(=O)c3ccc(NC(=O)c4cc(C(F)(F)F)cc(C(F)(F)F)c4)cc3)CC2)c(OC)c1
Cc1ccc(C(=O)Nc2cccc(CN3CCCN(Cc4ccc(O)cc4)CC3)c2)cc1
O=C(Nc1cccc(-c2cccc(-c3nc4ccc(C(F)(F)F)cc4[nH]3)c2)c1)c1csnn1
Cc1ccc(OCCCCON2C(N)=NC(N)=NC2(C)C)cc1C
CCOc1cc(NCCCNc2ncc([N+](=O)[O-])cc2C)nc2ccccc12
N#Cc1cccc(C(=O)Nc2cccc(-c3ccc(CN4CCCC4)cc3)c2)c1
O=C(O)c1ccc(NC(=O)C2CC(=O)N(Cc3ccc(Cl)cc3)C(=Nc3ccc(Cl)cc3)S2)cc1 (stereo not given)
CN1CCN(c2cc(-c3ccncc3)nc(-c3cccnc3)n2)CC1
COC(=O)c1cccc(CNCc2cccc(-c3cccc(-c4nc5ccc(C(F)(F)F)cc5[nH]4)c3)c2)c1
O=C(Nc1cc(Cl)cc(Cl)c1)Nc1ccccc1C(=O)NC1CCCCC1
COCCN1CCN(Cc2ccc(-c3ccc(-c4nc5ccc(F)cc5[nH]4)cc3)cc2)CC1
Cc1noc(-c2ccc3c(c2)CCN(CCC2CCC(NC(=O)/C=C/c4ccc(F)cc4)CC2)CC3)n1 (stereo not given)
O=S(=O)(NCCN1CCCC1)c1ccc(-c2cccc(CNCCc3cccs3)c2)s1
CCSc1ccccc1CON1C(N)=NC(N)=NC1(C)C
Cc1cccc2[nH]c(-c3cccc(-c4ccc(CN5CCN(CCO)CC5)cc4)c3)nc12
Cn1cnc(CCNC(=O)c2cccc(-c3csc(-c4nc5ccccc5[nH]4)c3)c2)c1
CC(C)(C)c1ccc(O)c(CNC2CCCCC2)c1
O=[N+]([O-])c1ccc(CNCCCCCCNCc2ccc([N+](=O)[O-])c3ccccc23)c2ccccc12
CN(C)Cc1ccc2cc(NC(=O)c3ccc(-c4ccc(Cl)cc4)cc3)ccc2n1
CCN(CC)C(=O)C1CCN(C(C(=O)N2CCN(CC(=O)N3CCCC3)CC2)c2cc3ccccc3o2)CC1 (stereo not given)
N#Cc1ccc(Sc2nnc(-c3ccccc3Cl)n2CC2CCCCC2)cc1[N+](=O)[O-]
Oc1c(C(Nc2ccccn2)c2ccco2)cc(Cl)c2cccnc12 (stereo not given)

Reference: PubChem BioAssay
